# Source: PubChem BioAssay (NCATS)
# For part of these data: Measured potencies and affinities stand elsewhere. Calls of active or inactive are those of the source. How the calls were made is not given here.
# Settings: Ebola virus entry assay, green fluorescence channel
# Wherever efficacy is given: 0% is about no effect.
row,Compound,efficacy
1,CN(C)CCCOc1nn(Cc2ccccc2)c2ccccc12,54.9% (inactive)
2,COc1ccc(/C=C/C(=O)c2ccc(OC)cc2OC)cc1,38.6% (inactive)
3,CCN(CC)CCOc1ccc(Cc2ccccc2)cc1,70.7% (inactive)
4,Cc1c(C)n(Cc2ccccc2)c2ccc(C(=O)OCCN(C)C)cc12,60.6% (inactive)
5,CCC(C(=O)OCCN1CCOC(c2ccccc2)C1C)c1ccccc1 (stereo not drawn),88.5% (inactive)
6,CO[C@@H]1[C@@H](O[C@@H]2O[C@H](C)[C@@H](O[C@H]3C[C@@](C)(O)[C@@H](O)[C@H](C)O3)[C@H](N(C)C)[C@H]2O)[C@@H](CC=O)C[C@@H](C)[C@@H](O[C@@H]2CC[C@H](N(C)C)[C@@H](C)O2)/C=C/C=C/C[C@@H](C)OC(=O)C[C@H]1OC(C)=O,64.5% (inactive)
7,C[C@@H]1CCC[C@H](C)N1CCCC(O)(c1ccccc1)c1ccccn1 (stereo partly drawn),81.9% (inactive)
8,CC1(C)[C@H](C(=O)O)N2C(=O)C[C@H]2S1(=O)=O,90.1% (inactive)
9,CCN(CC)CCOC(=O)C(Cc1cccc2ccccc12)CC1CCCO1 (stereo not drawn),78.5% (inactive)
10,N#C/C(=C1/SC[C@@H](c2ccc(Cl)cc2Cl)S1)n1ccnc1,68.3% (inactive)
11,CC(=O)c1ccc2c(c1)N(CCCN(C)C)c1ccccc1S2,87% (inactive)
12,COC(=O)Nc1nc2ccc(S(=O)c3ccccc3)cc2[nH]1 (stereo not drawn),35.9% (inactive)
13,Nc1c2ccccc2nc2ccccc12,59% (inactive)
14,CN(C)CCCOC1(Cc2ccccc2)CCCCCC1,64.1% (inactive)
15,CCN(CC)CCOC(=O)C1(c2ccccc2)CCCC1,69.1% (inactive)
16,Cc1c(C)c2c(c(C)c1OC(=O)CCC(=O)OCCO)CC[C@@](C)(CCC[C@H](C)CCC[C@H](C)CCCC(C)C)O2,-73.4% (inactive)
17,CCC(=O)c1ccc2c(c1)N(CCCN(C)C)c1ccccc1S2,153% (inactive)
18,O=C(CCCN1CCN(c2ccc(F)cc2)CC1)NC1c2ccccc2CSc2ccccc21 (stereo not drawn),64.4% (inactive)
19,CCN(CC)CCNc1ccc(CO)c2sc3ccccc3c(=O)c12,47.9% (inactive)
20,CN(C)CCCSc1ccccc1NC(=O)/C=C/c1ccccc1,79.5% (inactive)

row,Compound,efficacy
1,CN1CCN(C2=Nc3ccccc3Sc3ccc(Cl)cc32)CC1,66% (inactive)
2,CC(C(O)c1ccccc1)N(C)CCOC(c1ccccc1)c1ccccc1 (stereo not drawn),65% (inactive)
3,CN(C)CCOc1ccccc1Cc1ccccc1,74.8% (inactive)
4,CCCC(C(=O)OCCN(CC)CC)(c1ccccc1)c1ccccc1,-182% (inactive)
5,CC(C)C[C@@H]1[C@H](c2ccccc2)OC(=O)N1CCCN1CCCCCC1,64.2% (inactive)
6,C[C@H]1C[C@H]2[C@@H]3CCC4=CC(=O)C=C[C@]4(C)[C@@]3(Cl)[C@@H](O)C[C@]2(C)[C@@]1(O)C(=O)CO,103% (inactive)
7,O=C(CN1CCN(Cc2ccc3c(c2)OCO3)CC1)N1c2ccccc2Sc2ccccc21,86.4% (inactive)
8,CCC(C(=O)OCCOCCN(CC)CC)c1ccccc1 (stereo not drawn),61.4% (inactive)
9,CC(=O)c1ccc2c(c1)N(CCCN1CCC(CCO)CC1)c1ccccc1S2,62.5% (inactive)
10,CN1CCCC(n2nc(Cc3ccc(Cl)cc3)c3ccccc3c2=O)CC1 (stereo not drawn),78.3% (inactive)
11,COc1cccc(CCc2ccccc2OCC(CN(C)C)OC(=O)CCC(=O)O)c1 (stereo not drawn),95.8% (inactive)
12,Clc1ccc2c(c1)CCc1cccnc1C2=C1CCNCC1,49.7% (inactive)
13,CCN(CC)CCOC(=O)C(c1ccccc1)c1ccccc1,39% (inactive)
14,N[C@H](C(=O)O)[C@@H](O)c1ccc(O)c(O)c1,53.3% (inactive)
15,Oc1cccc(-c2c3nc(c(-c4cccc(O)c4)c4ccc([nH]4)c(-c4cccc(O)c4)c4nc(c(-c5cccc(O)c5)c5ccc2[nH]5)CC4)C=C3)c1,82.1% (inactive)
16,COc1cc2c(cc1OC)-c1cc(=Nc3c(C)cc(C)cc3C)n(C)c(=O)n1CC2,20.5% (inactive)
17,c1ccc(-c2ccc(C(c3ccccc3)n3ccnc3)cc2)cc1 (stereo not drawn),98.3% (inactive)
18,c1ccc(OCc2ccc(CCCN3CCOCC3)cc2)cc1,89.3% (inactive)
19,CN1CCC(Nc2ncc3ncnc(Nc4ccc(F)c(Cl)c4)c3n2)CC1,97.2% (inactive)

# Settings: Ebola virus entry assay, blue channel fluorescence
Compound,AC50,outcome
CN(C)CCCOc1nn(Cc2ccccc2)c2ccccc12,7.94 µM (active),–
COc1ccc(/C=C/C(=O)c2ccc(OC)cc2OC)cc1,39.8 µM (active),–
CCN(CC)CCOc1ccc(Cc2ccccc2)cc1,7.94 µM (active),–
Cc1c(C)n(Cc2ccccc2)c2ccc(C(=O)OCCN(C)C)cc12,3.16 µM (active),–
CCC(C(=O)OCCN1CCOC(c2ccccc2)C1C)c1ccccc1 (stereo not drawn),22.4 µM (active),–
CO[C@@H]1[C@@H](O[C@@H]2O[C@H](C)[C@@H](O[C@H]3C[C@@](C)(O)[C@@H](O)[C@H](C)O3)[C@H](N(C)C)[C@H]2O)[C@@H](CC=O)C[C@@H](C)[C@@H](O[C@@H]2CC[C@H](N(C)C)[C@@H](C)O2)/C=C/C=C/C[C@@H](C)OC(=O)C[C@H]1OC(C)=O,3.16 µM (active),–
C[C@@H]1CCC[C@H](C)N1CCCC(O)(c1ccccc1)c1ccccn1 (stereo partly drawn),25.1 µM (active),–
CC1(C)[C@H](C(=O)O)N2C(=O)C[C@H]2S1(=O)=O,15.8 µM (active),–
CCN(CC)CCOC(=O)C(Cc1cccc2ccccc12)CC1CCCO1 (stereo not drawn),12.6 µM (active),–
N#C/C(=C1/SC[C@@H](c2ccc(Cl)cc2Cl)S1)n1ccnc1,39.8 µM (active),–
CC(=O)c1ccc2c(c1)N(CCCN(C)C)c1ccccc1S2,12.6 µM (active),–
COC(=O)Nc1nc2ccc(S(=O)c3ccccc3)cc2[nH]1 (stereo not drawn),3.16 µM (active),–
Nc1c2ccccc2nc2ccccc12,–,inactive
CN(C)CCCOC1(Cc2ccccc2)CCCCCC1,17.8 µM (active),–
CCN(CC)CCOC(=O)C1(c2ccccc2)CCCC1,28.2 µM (active),–
Cc1c(C)c2c(c(C)c1OC(=O)CCC(=O)OCCO)CC[C@@](C)(CCC[C@H](C)CCC[C@H](C)CCCC(C)C)O2,39.8 µM (active),–
CCC(=O)c1ccc2c(c1)N(CCCN(C)C)c1ccccc1S2,20 µM (active),–
O=C(CCCN1CCN(c2ccc(F)cc2)CC1)NC1c2ccccc2CSc2ccccc21 (stereo not drawn),8.91 µM (active),–
CCN(CC)CCNc1ccc(CO)c2sc3ccccc3c(=O)c12,17.8 µM (active),–
CN(C)CCCSc1ccccc1NC(=O)/C=C/c1ccccc1,15.8 µM (active),–

Compound,AC50,outcome
CN1CCN(C2=Nc3ccccc3Sc3ccc(Cl)cc32)CC1,39.8 µM (active),–
CC(C(O)c1ccccc1)N(C)CCOC(c1ccccc1)c1ccccc1 (stereo not drawn),3.16 µM (active),–
CN(C)CCOc1ccccc1Cc1ccccc1,3.55 µM (active),–
CCCC(C(=O)OCCN(CC)CC)(c1ccccc1)c1ccccc1,3.16 µM (active),–
CC(C)C[C@@H]1[C@H](c2ccccc2)OC(=O)N1CCCN1CCCCCC1,12.6 µM (active),–
C[C@H]1C[C@H]2[C@@H]3CCC4=CC(=O)C=C[C@]4(C)[C@@]3(Cl)[C@@H](O)C[C@]2(C)[C@@]1(O)C(=O)CO,25.1 µM (active),–
O=C(CN1CCN(Cc2ccc3c(c2)OCO3)CC1)N1c2ccccc2Sc2ccccc21,39.8 µM (active),–
CCC(C(=O)OCCOCCN(CC)CC)c1ccccc1 (stereo not drawn),28.2 µM (active),–
CC(=O)c1ccc2c(c1)N(CCCN1CCC(CCO)CC1)c1ccccc1S2,3.16 µM (active),–
CN1CCCC(n2nc(Cc3ccc(Cl)cc3)c3ccccc3c2=O)CC1 (stereo not drawn),3.16 µM (active),–
COc1cccc(CCc2ccccc2OCC(CN(C)C)OC(=O)CCC(=O)O)c1 (stereo not drawn),1.78 µM (active),–
Clc1ccc2c(c1)CCc1cccnc1C2=C1CCNCC1,7.08 µM (active),–
CCN(CC)CCOC(=O)C(c1ccccc1)c1ccccc1,20 µM (active),–
N[C@H](C(=O)O)[C@@H](O)c1ccc(O)c(O)c1,22.4 µM (active),–
Oc1cccc(-c2c3nc(c(-c4cccc(O)c4)c4ccc([nH]4)c(-c4cccc(O)c4)c4nc(c(-c5cccc(O)c5)c5ccc2[nH]5)CC4)C=C3)c1,20 µM (active),–
COc1cc2c(cc1OC)-c1cc(=Nc3c(C)cc(C)cc3C)n(C)c(=O)n1CC2,15.8 µM (active),–
c1ccc(-c2ccc(C(c3ccccc3)n3ccnc3)cc2)cc1 (stereo not drawn),12.6 µM (active),–
c1ccc(OCc2ccc(CCCN3CCOCC3)cc2)cc1,22.4 µM (active),–
CN1CCC(Nc2ncc3ncnc(Nc4ccc(F)c(Cl)c4)c3n2)CC1,–,inactive
